The record followed here is PubChem BioAssay (NCI).

Among the test systems are DU-145 prostate; MALME-3M melanoma; MDA-MB-231 breast; RXF 393 renal; SF-268 CNS; SF-295 CNS; SF-539 CNS; UACC-257 melanoma; M14 melanoma.
Holding throughout (test): NCI-60 one-dose screen, 48 h (100 = growth as untreated, 0 = no growth, -100 = all killed)
Conditions in all cases: 10 µM unless noted

About 83,000 compounds went through this panel and 20% of them were active in at least one assay; those are over-represented in the sample as a whole.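 Note: values are percent growth. 100 is the growth of untreated cells, values between 100 and 0 indicate rising inhibition; between -100 and 0 indicates cell death.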 A number with no mark means an inactive call. Activity calls are given as the source filed them. Rule for the calls: active = growth percent below 10; inactive = the rest.

With `COc1ccc(-c2nc([C@@H](C)Sc3nc(N)cc(N)n3)c(C)s2)cc1OCCN1CCOCC1`, the growth with DU-145 prostate was 111%; in the experiment with MALME-3M melanoma, 102%; in the experiment on MDA-MB-231 breast, 66.6%; in the experiment on RXF 393 renal it was 96%; in the experiment on SF-268 CNS, 102%; with SF-295 CNS, 97.6%. Further, the growth with SF-539 CNS was 111%; with UACC-257 melanoma, 100%; with M14 melanoma, 114%.

In the case of `CCN1Cc2nc3sc(C)c(C)c3c(=O)n2C=C1C`, the growth in the experiment with DU-145 prostate is 61.8%; in the experiment on MALME-3M melanoma it was 79%; in the experiment with MDA-MB-231 breast it was 58.3%; in the experiment on RXF 393 renal, 45.8%; with SF-268 CNS, 101%; with SF-295 CNS, 81%. In addition, the growth in the experiment with SF-539 CNS was 70%; with UACC-257 melanoma it was 69.3%; in the experiment on M14 melanoma, 27.5%.

Regarding `N#CC(C(=O)/C(=N/NC(=O)c1ccccc1O)C(C#N)c1ccccc1)c1ccccc1` (stereo unspecified), the growth is 39.4% in the experiment on DU-145 prostate; 87.8% with MALME-3M melanoma; 63.7% in the experiment with MDA-MB-231 breast; 55.9% with RXF 393 renal; 44.1% with SF-268 CNS; 101% in the experiment on SF-295 CNS. The growth in the experiment on SF-539 CNS was 33.3%; in the experiment with UACC-257 melanoma it was 46.2%; in the experiment on M14 melanoma, 46.4%.

In the case of `Cc1ccc(-c2csc(NC(=O)CSc3nc(-c4ccccc4)cc(=O)[nH]3)n2)cc1`, the growth in the experiment on DU-145 prostate is 103%; in the experiment on MALME-3M melanoma, 94.4%; in the experiment with MDA-MB-231 breast, 93.2%; in the experiment with RXF 393 renal, 110%; in the experiment with SF-268 CNS, 90.2%; in the experiment with SF-295 CNS, 87.5%. The growth in the experiment with SF-539 CNS is 97.7%; in the experiment with UACC-257 melanoma it was 99.9%; in the experiment with M14 melanoma, 105%.

With `O=C(Cn1c(C(=O)c2ccccc2)nc2ccccc21)c1ccc(F)cc1`, the growth with DU-145 prostate was 96.6%; in the experiment with MALME-3M melanoma, 57.2%; with MDA-MB-231 breast, 46.7%; in the experiment on RXF 393 renal, 45.5%; with SF-268 CNS, 73.3%; with SF-295 CNS, 62.9%. Further, the growth with SF-539 CNS is 78.8%; with UACC-257 melanoma it was 75.2%; in the experiment on M14 melanoma it was 44%.

Consider `CC(=O)Oc1ccc(/C=N/NC(N)=S)nc1`, for which the growth in the experiment with DU-145 prostate was 81.5%; in the experiment on MALME-3M melanoma it was 97.8%; in the experiment with MDA-MB-231 breast, 87.1%; with RXF 393 renal it was 34.7%; with SF-268 CNS it was 66.5%; in the experiment on SF-295 CNS, 104%. Moreover, the growth was 20.4% with SF-539 CNS, 81.4% in the experiment on UACC-257 melanoma and 58.2% with M14 melanoma.

For `O=c1c2c(c(=O)n1O)c1c3ccc[nH]c3nc1c1nc3[nH]cccc3c12`, the growth is 95.4% with DU-145 prostate; 84.3% in the experiment on MALME-3M melanoma; 77.4% with MDA-MB-231 breast; 87% with RXF 393 renal; 71.7% in the experiment on SF-268 CNS; 96% in the experiment with SF-295 CNS. The figures for the growth in the experiment on SF-539 CNS, in the experiment with UACC-257 melanoma and with M14 melanoma were 83.9%, 85.4% and 94%, respectively.

Turning to `OCc1cnccc1NCCCOc1ccccc1`, the growth in the experiment with DU-145 prostate was 104%; in the experiment on MALME-3M melanoma, 104%; in the experiment on MDA-MB-231 breast it was 88.6%; in the experiment with RXF 393 renal it was 104%; with SF-268 CNS it was 101%; in the experiment with SF-295 CNS, 104%. For the same compound, the values for the growth with SF-539 CNS, with UACC-257 melanoma and with M14 melanoma were 102%, 100% and 109%, respectively.

For `O=C1c2ccccc2CCC12OC2c1cn(-c2ccccc2)nc1-c1ccc(Cl)cc1` (stereo unspecified), the growth with DU-145 prostate was 111%; with MALME-3M melanoma, 105%; in the experiment with MDA-MB-231 breast, 91.9%; in the experiment with RXF 393 renal it was 93.1%; in the experiment with SF-268 CNS, 93.1%; in the experiment on SF-295 CNS it was 71.9%. The growth with SF-539 CNS was 93.4%; in the experiment with UACC-257 melanoma, 96.1%; in the experiment on M14 melanoma it was 97.7%.

Turning to `COc1cc(NCCCCCNC(C)(C)C)c2ncccc2c1`, the growth with DU-145 prostate is 112%; in the experiment with MALME-3M melanoma, 107%; in the experiment with MDA-MB-231 breast it was 89.8%; with RXF 393 renal, 97.4%; in the experiment with SF-268 CNS, 105%; with SF-295 CNS it was 77.5%. Further, the growth in the experiment with SF-539 CNS is 99.7%; in the experiment with UACC-257 melanoma it was 133%; in the experiment on M14 melanoma, 104%.

In the case of `COC(=O)c1ccc2c(c1)[n+](=O)c(C(C)=O)c(C(F)(F)F)n2[O-]`, the growth in the experiment with DU-145 prostate is 1.28% (active); with MALME-3M melanoma, -26.4% (active); in the experiment with MDA-MB-231 breast, -4.69% (active); in the experiment on RXF 393 renal, -20.1% (active); in the experiment on SF-268 CNS, -24.8% (active); in the experiment with SF-295 CNS, -45.7% (active). Moreover, the growth in the experiment on SF-539 CNS was -45.8% (active); with UACC-257 melanoma it was -30.3% (active); in the experiment on M14 melanoma, -23.5% (active).

As to `C=C(C)[C@@H]1CC[C@]2(C(=O)N3CCN(C)CC3)CC[C@]3(C)[C@H](CC[C@@H]4[C@@]5(C)CC[C@H](O)C(C)(C)[C@@H]5CC[C@]43C)[C@@H]12`, the growth in the experiment with DU-145 prostate was -57.3% (active); in the experiment on MALME-3M melanoma, -73.1% (active); in the experiment on MDA-MB-231 breast, -63.4% (active); in the experiment on RXF 393 renal, -91.6% (active); in the experiment on SF-268 CNS it was -74.8% (active); in the experiment with SF-295 CNS, -86.9% (active). Further, the growth in the experiment with SF-539 CNS is -74.3% (active); in the experiment with UACC-257 melanoma, -88.5% (active); with M14 melanoma, -86.4% (active).

With `COc1ccc(/C=C/c2nc(Nc3ccc(S(=O)(=O)Nc4cc(C)on4)cc3)c3ccccc3n2)cc1`, the growth is 77.3% with DU-145 prostate; 112% in the experiment on MALME-3M melanoma; 62.1% with MDA-MB-231 breast; 113% in the experiment with RXF 393 renal; 76.4% with SF-268 CNS; 54.6% with SF-295 CNS. The growth is 88.7% in the experiment with SF-539 CNS, 77.5% in the experiment with UACC-257 melanoma and 39.9% in the experiment on M14 melanoma.

In the case of `COc1ccc2c(c1)oc1c(C)c3c(c(C)c12)C(=O)N(CCN1CCOCC1)C3=O`, the growth is 107% in the experiment on DU-145 prostate; 100% in the experiment on MALME-3M melanoma; 86.2% in the experiment with MDA-MB-231 breast; 93.9% in the experiment with RXF 393 renal; 99.5% with SF-268 CNS; 110% with SF-295 CNS. The values for the growth in the experiment on SF-539 CNS, in the experiment with UACC-257 melanoma and with M14 melanoma were 100%, 93.8% and 104%, respectively.
